Laboratory results reported in PubChem BioAssay (Tox21).
Results filed as inconclusive are left out. Calls of active or inactive are those of the source. Calls follow the shape of the full dose curve.

Columns and labels:
[1] = molecular target: Acetylcholinesterase (Homo sapiens) (UniProt P22303); assay: Acetylcholinesterase (AChE) small molecule antagonists: colormetric cell-based qHTS assay (AID 1347395); also: nearly all actives have a fitted effect of over 30% in size
Outline: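 Colorimetric read-out: DTNB detects thiocholine released when cellular AChE in SH-SY5Y cells hydrolyses acetylthiocholine. Cells attached overnight, received compound for 30 min at 37 C, then substrate mix for 90 min at 37 C.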

[2] = molecular target: Acetylcholinesterase (Homo sapiens) (UniProt P22303); assay: Acetylcholinesterase (AChE) small molecule antagonists: enzyme-based qHTS assay (AID 1347397); details: Potency: AChE enzyme activity inhibition; outcome: AChE enzyme activity inhibition; also: nearly all actives have a fitted effect of over 55% in size
Outline: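 Recombinant human AChE (50 mU/mL) preincubated with compound 30 min at room temperature; acetylthiocholine plus DTNB then added, and thiocholine formation read colorimetrically after 10 min at room temperature. DMSO served as vehicle control.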

[3] = molecular target: Acetylcholinesterase (Homo sapiens) (UniProt P22303); assay: Acetylcholinesterase (AChE) small molecule antagonists: fluorescence cell-based qHTS assay (AID 1347398); details: Potency: AChE activity; outcome: AChE activity; also: nearly all actives have a fitted effect of over 50% in size
Outline: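 SH-SY5Y cells (2000/well), attached overnight, incubated with compound 30 min at 37 C. Acetylthiocholine plus Thiolite Green then added for 40 min at room temperature. Thiocholine fluorescence (Ex/Em 490/520 nm) reports cellular AChE activity.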

[4] = molecular target: Acetylcholinesterase (Homo sapiens) (UniProt P22303); assay: Acetylcholinesterase (AChE) small molecule antagonists: enzyme-based qHTS assay with human liver microsomes (AID 1347399); details: Potency: qHTS inhibition; outcome: qHTS inhibition; also: nearly all actives have a fitted effect of over 60% in size
Outline: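 Recombinant human AChE (50 mU/mL in the enzyme mix) and human liver microsomes (0.25 mg/mL final) were preincubated with compound and NADPH (0.25 mg/mL final) for 30 min at 37 C. Acetylthiocholine/DTNB was then added; thiocholine was read colorimetrically after 10 min at room temperature.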
% is scaled to controls: 0 for no effect and ±100 for the full control effect.

Sequence of Acetylcholinesterase (Homo sapiens) (P22303 whole entry, looked up): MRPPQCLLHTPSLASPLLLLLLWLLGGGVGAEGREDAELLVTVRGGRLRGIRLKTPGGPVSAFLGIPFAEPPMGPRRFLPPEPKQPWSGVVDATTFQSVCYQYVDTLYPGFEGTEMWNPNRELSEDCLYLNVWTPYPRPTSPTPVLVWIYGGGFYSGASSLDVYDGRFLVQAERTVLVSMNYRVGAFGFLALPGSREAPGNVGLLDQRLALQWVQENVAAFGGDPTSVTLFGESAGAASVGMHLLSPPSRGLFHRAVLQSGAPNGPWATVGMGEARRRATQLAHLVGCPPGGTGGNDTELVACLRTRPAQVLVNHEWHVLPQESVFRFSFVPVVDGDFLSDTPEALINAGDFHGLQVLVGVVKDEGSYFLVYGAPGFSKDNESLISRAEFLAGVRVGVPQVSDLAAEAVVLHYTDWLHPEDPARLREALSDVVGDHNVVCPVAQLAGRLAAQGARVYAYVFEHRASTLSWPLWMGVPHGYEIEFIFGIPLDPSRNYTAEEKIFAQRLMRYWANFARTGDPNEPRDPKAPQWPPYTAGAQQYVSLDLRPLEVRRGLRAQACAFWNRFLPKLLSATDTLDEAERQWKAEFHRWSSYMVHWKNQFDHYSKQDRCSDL

C=C(C)C(=O)OCCC[Si](OC)(OC)OC
inactive: Potency [1] | Potency [2] | Potency [3] | Potency [4]

CC1(O)CSC(C)(O)CS1 (stereo not drawn)
inactive: Potency [1] | Potency [2] | Potency [3] | Potency [4]

C[C@@H]1O[C@@H](O[C@@H]2[C@@H](O)[C@H](OCCc3ccc(O)c(O)c3)O[C@H](CO[C@@H]3O[C@H](CO)[C@@H](O)[C@H](O)[C@H]3O)[C@H]2OC(=O)/C=C/c2ccc(O)c(O)c2)[C@H](O)[C@H](O)[C@H]1O
inactive: Potency [1] | Potency [2] | Potency [3] | Potency [4]

O=C1CCCCC1C1CCCCC1 (stereo not drawn)
inactive: Potency [1] | Potency [2] | Potency [3] | Potency [4]

Cc1cccc(OCC(O)CNC(C)(C)C)c1C (stereo not drawn)
inactive: Potency [1] | Potency [2] | Potency [3] | Potency [4]

CCCCNC(=S)NCCCC
inactive: Potency [1] | Potency [2] | Potency [3] | Potency [4]

CCCCCCCCCCCCCCCCN
inactive: Potency [1] | Potency [2] | Potency [3] | Potency [4]

C=C(C)[C@@H]1CCC2=CC(=O)C[C@@H](C)[C@]2(C)C1
inactive: Potency [1] | Potency [2] | Potency [3] | Potency [4]

C=C(CC)C(=O)c1ccc(OCC(=O)O)c(Cl)c1Cl
inactive: Potency [1] | Potency [2] | Potency [3] | Potency [4]

OCCN(CCO)CCN(CCO)CCO
inactive: Potency [1] | Potency [2] | Potency [3] | Potency [4]

Oc1cc(O)c(Cl)cc1Cl
inactive: Potency [1] | Potency [2] | Potency [3] | Potency [4]

Cc1c(O)cccc1O
inactive: Potency [1] | Potency [2] | Potency [3] | Potency [4]

O=C(O)CNCC(=O)O
inactive: activity, negative = inhibition [1] 1.88% [at 10.5 µM] | activity change, negative = inhibition [2] -0.541% [at 10.5 µM] | activity change, negative = inhibition [3] -0.972% [at 10.5 µM] | activity change, negative = inhibition [4] -0.995% [at 10.5 µM]

CCOc1ccc([N+](=O)[O-])cc1
inactive: Potency [1] | Potency [2] | Potency [3] | Potency [4]

OC[C@@H](O)[C@H](O)[C@H](O)[C@@H](O)CO
inactive: Potency [1] | Potency [2] | Potency [3] | Potency [4]

OCCCCl
inactive: Potency [1] | Potency [2] | Potency [3] | Potency [4]

COC(C)(C)CCO
inactive: Potency [1] | Potency [2] | Potency [3] | Potency [4]

CCC(C)c1ccccc1O (stereo not drawn)
inactive: Potency [1] | Potency [2] | Potency [3] | Potency [4]

CC/C=C\C/C=C\C/C=C\CCCCCCCC(=O)OCC
inactive: Potency [1] | Potency [2] | Potency [3] | Potency [4]

CCCCCCCCCC
inactive: Potency [1] | Potency [2] | Potency [3] | Potency [4]

Cc1cc(C(=O)O)ccc1[N+](=O)[O-]
inactive: Potency [1] | Potency [2] | Potency [3] | Potency [4]

COc1nc(C)nc(NC(=O)NS(=O)(=O)c2ccccc2OCCCl)n1
inactive: Potency [1] | Potency [2] | Potency [3] | Potency [4]

C[C@](N)(Cc1ccc(O)c(O)c1)C(=O)O
inactive: Potency [1] | Potency [2] | Potency [3] | Potency [4]

OCC(O)CN1CCN(c2ccccc2)CC1 (stereo not drawn)
inactive: Potency [1] | Potency [2] | Potency [3] | Potency [4]

CCCCCCCCCCCCCC(=O)O
inactive: Potency [1] | Potency [2] | Potency [3] | Potency [4]

CC(C)COC(=O)/C=C/c1ccccc1
inactive: Potency [1] | Potency [2] | Potency [3] | Potency [4]

C#CC(C)(CC)OC(=O)c1ccccc1C(=O)O (stereo not drawn)
inactive: Potency [1] | Potency [2] | Potency [3] | Potency [4]

C=C(C)C1CC=C(C)CC1 (stereo not drawn)
inactive: Potency [1] | Potency [2] | Potency [3] | Potency [4]

CC(=O)NNC(C)=O
inactive: Potency [1] | Potency [2] | Potency [3] | Potency [4]

CC(C)(CC(=O)O)C(=O)O
inactive: Potency [1] | Potency [2] | Potency [3] | Potency [4]

CC1(C)CC(N)CC(C)(CN)C1 (stereo not drawn)
inactive: Potency [1] | Potency [2] | Potency [3] | Potency [4]

COC(OC)OC
inactive: Potency [1] | Potency [2] | Potency [3] | Potency [4]

FC(F)(F)c1ccccc1-n1ccnc1
inactive: Potency [1] | Potency [2] | Potency [3] | Potency [4]

CCCCCCOC(=O)c1ccc(O)cc1
inactive: Potency [1] | Potency [2] | Potency [3] | Potency [4]

CC(C)n1nc(-c2cc3cc(O)ccc3[nH]2)c2c(N)ncnc21
inactive: Potency [1] | Potency [2] | Potency [3] | Potency [4]

Oc1ccccc1Cc1ccccc1O
inactive: Potency [1] | Potency [2] | Potency [3] | Potency [4]

O=[N+]([O-])c1ccc(/C=C/c2ccc([N+](=O)[O-])cc2S(=O)(=O)O)c(S(=O)(=O)O)c1
inactive: Potency [1] | Potency [2] | Potency [3] | Potency [4]
